Compound activity from PubChem.
MITF primary: blocks human microphthalmia-associated transcription factor. O75030. AlphaScreen MITF homodimerization, bead proximity signal. inhibition, % at 2.6 µM. 650,000 tested, 0.91% active. AID 1259374; in the data active = inhibition above about 50%;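 note: 0% = vehicle wells with protein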
FBW7 act: activators of human E3 ligase FBW7 | Q969H0 | AlphaScreen FBW7–phospho-cyclin E peptide binding, activator screen | normalized activity (activation), % at 26.1 µM | 650,000 tested, 0.13% active; in the data active = normalized activity above about 1.9%;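 note: purified mutant Fbw7 with reduced substrate affinity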
GPR151 ag: activates the human receptor GPR151; activation, % at 11.2 µM; 650,000 tested, 1% active; Q8TDV0; PathHunter beta-arrestin GPR151 cells, luminescence; in the data active = activation above about 4.9%;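 note: 0% = median of compound wells and 100% = cells with positive control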
TEAD-YAP block: TEAD-YAP interaction inhibition; HEK-TIYL cells, TEAD-Gal4/YAP UAS-luciferase luminescence; inhibition, % at 9.12 µM; 640,000 tested, 1.4% active; AID 1259422; in the data active = inhibition above about 32%;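 note: 0% = median of test compound wells and 100% = reference inhibitor wells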
GPR151 conf act: confirmation of human GPR151 activators; shares compounds with GPR151 ag; GPR151 PathHunter beta-arrestin cells, luminescence, 90 min; % of EA-reagent control over plate median; activation, % at 11.2 µM; 6,700 tested, under 10 active; AID 1508609;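 active = mean percent activation across replicates above the confirmation screen cutoff of 4.91%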
GPR119 ag: GPR119 activation, counter-screen for GPR151 activators. shares compounds with GPR151 ag. GPR119 PathHunter beta-arrestin cells, luminescence, 90 min; 0 = compound-well median, 100 = enzyme-acceptor control. activation, % at 11.2 µM. 6,700 tested, 0.3% active. AID 1508611;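 active = mean percent activation in the counterscreen above 29.09%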;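 note: counterscreen on off-target GPR119 to flag nonselective hits from the GPR151 activator screen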
Target sequence (Q8TDV5 whole entry, looked up): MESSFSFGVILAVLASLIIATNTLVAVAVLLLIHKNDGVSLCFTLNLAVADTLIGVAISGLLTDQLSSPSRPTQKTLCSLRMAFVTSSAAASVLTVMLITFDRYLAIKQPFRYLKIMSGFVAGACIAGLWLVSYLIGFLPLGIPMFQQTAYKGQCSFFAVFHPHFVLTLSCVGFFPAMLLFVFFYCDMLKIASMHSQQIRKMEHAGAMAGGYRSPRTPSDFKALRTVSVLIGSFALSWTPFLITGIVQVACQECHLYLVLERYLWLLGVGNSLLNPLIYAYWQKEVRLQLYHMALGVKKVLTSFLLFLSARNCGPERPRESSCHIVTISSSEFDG
* hit, by the source's call; · = no result shown; ! = not active in a repeat. Only some compounds are listed: those with a hit (about 3.4% of all), similar ones and a draw of the others.

SMILES | MITF primary | FBW7 act | GPR151 ag | TEAD-YAP block | GPR151 conf act | GPR119 ag
C[N+](C)(CCCC(=O)c1ccc(C(=O)CCC[N+](C)(C)Cc2ccccc2Cl)cc1)Cc1ccccc1Cl | -13 | 0 | 5.8* | 3 | 1 | 17
CCN(c1ccccc1)S(=O)(=O)c1ccc(-n2cccn2)cc1 | -1 | 0 | 9.0* | 2 | 0 | 1
Clc1ccc(Nc2nc3nonc3nc2Nc2ccc(Br)cc2)cc1Cl | -17 | 0 | 1 | -2 | · | ·
CCOC(=O)c1ccccc1NC(=O)C(C)N(c1ccc(C)cc1)S(C)(=O)=O (configuration not stated) | 7 | 0 | 5.9* | 2 | 0 | 1
CC(=O)Oc1cccc(/C=C2/C(=O)NN(c3ccc(C)c(C)c3)C2=O)c1 | 2 | 1 | 5.0* | -6 | -1 | -13
Cc1ccc(OCCOc2ccc(Oc3nc(N(C)C)nc(N(C)C)n3)nn2)cc1 | 9 | 0 | 5.3* | -7 | 1 | 12
COc1ccccc1/C=C1/C(=O)N(c2ccc(I)cc2)N=C1C | -11 | 0 | 0 | 22 | · | ·
COc1ccc(S(=O)(=O)Nc2ccc(F)c(F)c2)cc1C | 8 | 0 | 14* | 3 | 1 | 2
COc1ccc(/C=C2\C(=O)NC(=O)N(c3ccccc3OC)C2=O)cc1Br | 1 | 1 | 0 | -25 | · | ·
CC(=O)Nc1ccc(Nc2nc(N3CCN(c4ccccn4)CC3)nc3c2ncn3CCN2CCCC2=O)cc1 | 12 | 0 | 0 | 2 | · | ·
CCOC(=O)N1CCN(C(=S)NCc2ccco2)CC1 | 16 | 0 | 2 | 7 | · | ·
COc1ccccc1CNC(=O)c1ncoc1-c1ccccc1C(F)(F)F | -2 | 0 | -1 | -3 | · | ·
CCOc1cc(/C=C2\C(=O)NC(=O)N(c3cc(C)ccc3C)C2=O)ccc1O | -9 | -1 | 8.9* | 18 | 0 | 12
O=[N+]([O-])c1ccc(NCCOc2cccc3ccccc23)c(C(F)(F)F)c1 | -14 | 0 | 0 | -1 | · | ·
CNC(=O)OCc1ccc(-c2ccc(Cl)cc2)o1 | 0 | 0 | 5.9* | -11 | 0 | 7
CCN(CC)CCOC(=O)c1c(C)nc2n(C)c3ccccc3n12 | 8 | 1 | 0 | 15 | · | ·
O=C(NCCc1ccc(F)cc1)c1ccc([N+](=O)[O-])cc1 | 14 | 0 | 0 | -62 | · | ·
COc1ccc(COC(=O)C2=C(C)NC3=C(C(=O)CCC3)C2c2ccc(OC)c(O)c2)cc1 (configuration not stated) | 11 | 1 | 5.0*! | 0 | 1 | 3
COc1ccc(-c2cncc(-c3cc(Nc4ncccn4)nc(C)n3)c2)cc1 | 3 | 0 | 6.9* | -1 | -1 | 0
CCn1c(=O)n(-c2ccccc2C)c(=O)c2c3c(sc21)CN(C(C)=O)CC3 | 0 | 0 | 9.0* | -5 | -1 | -10
O=C(NC1CCN(Cc2ccccc2)CC1)c1cccc(NCc2ccc3c(c2)OCO3)n1 | 9 | 0 | 0 | -2 | · | ·
CCNC(=S)NCCc1ccc(Cl)cc1 | 11 | 0 | 5.5* | -22 | 0 | 3
COc1ccc(OC)c(/C=C2\N=C(c3ccccc3OC)OC2=O)c1 | 13 | 0 | 1 | -11 | · | ·
CCOc1cccc(NC(=O)/C(C#N)=C\c2ccc(OCC(=O)O)c(Br)c2)c1 | -9 | 0 | 6.1* | 4 | -1 | -9
Cc1ccn2c(=O)c(C(=O)NC(C)CCc3ccccc3)c(O)nc2c1 (configuration not stated) | 26 | 0 | 0 | 5 | · | ·
SMILES | MITF primary | FBW7 act | GPR151 ag | TEAD-YAP block | GPR151 conf act | GPR119 ag
O=C1CCCN1CCn1cnc2c(NCCOc3ccccc3)nc(Nc3ccc(-n4ccnc4)cc3)nc21 | 14 | 0 | 2 | 3 | · | ·
CC1CCCC(C)N1C(=O)Cn1c(C(F)(F)F)nc2ccccc21 (configuration not stated) | 17 | 0 | 12* | 10 | 1 | 0
COc1ccc(Br)c(C(=O)Nc2cc(C(=O)NCc3ccccc3OC)ccc2N2CC3CC(C2)c2cccc(=O)n2C3)c1 (configuration not stated) | 5 | 0 | -1 | -8 | · | ·
Cn1c(=O)c(=O)n(C)c2cc(S(=O)(=O)N3CCN(C(=O)c4ccco4)CC3)ccc21 | 6 | 0 | 15* | 1 | 1 | -2
c1ccc(-c2nc(-c3cccnc3)cc(N3CCN(c4ccccn4)CC3)n2)cc1 | 11 | 0 | 1 | 2 | · | ·
O=C(NCCN1CCOCC1)c1cccc(-n2ncc3cc(Nc4ccccc4Cl)ccc32)n1 | 3 | 0 | 4.9* | -2 | 1 | -7
Cc1ccc(N(Cc2ccc(C(=O)NC(C)c3ccccc3)cc2)S(C)(=O)=O)cc1C (configuration not stated) | 4 | 0 | 5.5* | 11 | -1 | 2
CCN1CCN(c2ncnc3c2cnn3-c2ccc(Cl)cc2)CC1 | 5 | 0 | 0 | -58 | · | ·
O=C(COc1ccccc1)Nc1ccc2nn(-c3ccccc3)nc2c1 | -2 | 0 | 0 | -11 | · | ·
Cc1ccc(-c2noc(CNC(=O)N3CCOCC3)n2)cc1 | 6 | 0 | -1 | 3 | · | ·
Cc1nc2nc(=S)[nH]n2c(C)c1Cc1ccccc1 | -11 | 0 | -2 | -3 | · | ·
CCc1ccc(NC2=C(Cl)C(=O)N(c3ccccc3OC)C2=O)cc1 | 25 | 0 | 3 | 21 | · | ·
CN(C)c1ccc(/C=N/NC(=O)Cn2cnc3ccccc32)cc1[N+](=O)[O-] | -6 | 0 | 0 | 10 | · | ·
CCOC(=O)c1ccccc1NC(=O)CC(C)CC(=O)O (configuration not stated) | 5 | 0 | 5.9* | -6 | 1 | 5
Cc1nn(C)cc1CN1CCC(CO)(CCOc2ccccc2)CC1 | 4 | 0 | 11* | 5 | 1 | 8
O=C1Nc2ccccc2N(O)N1c1cccc(Br)c1 | 6 | 0 | 7.7* | -3 | 0 | 3
CCc1cc2c(NCc3ccccc3)ncnc2s1 | -21 | 0 | 2 | 17 | · | ·
O=C(C1CCCN(Cc2cccc(Cl)c2)C1)N1CCCCC1 (configuration not stated) | 44 | 0 | 1 | -3 | · | ·
O=S1(=O)CCC(NS(=O)(=O)c2ccc(S(=O)(=O)NC3CC3)cc2)C1 (configuration not stated) | -6 | 1 | 5.2* | -8 | -1 | -9
Cc1cccc(-n2cnc3cc(C(=O)NCc4ccc5c(c4)OCO5)ccc32)c1 | 15 | 0 | 7.0* | 5 | -1 | -7
O=C(c1ccc(N2CCCCC2)c([N+](=O)[O-])c1)N1CCOCC1 | 2 | 0 | 0 | -10 | · | ·
CC(C)c1[nH]nc2c1C(C(C)C)C(C#N)=C(N)O2 (configuration not stated) | 3 | 0 | 8.3* | 0 | 1 | -6
COc1cccc(C2C(C(=O)OC3CCCC3)=C(C)NC3=C2C(=O)CCC3)c1 (configuration not stated) | -4 | 0 | -1 | -9 | · | ·
Cc1cc(OCC(=O)NCc2cccnc2)ccc1[N+](=O)[O-] | 2 | 0 | 5.2* | -7 | -1 | 2
